Inconclusive results are not listed. Entries that show only a call come without a potency. Unmarked numbers belong to inactive results. Activity calls are given as the source filed them. Unless noted, the call rests on the fitted dose curve; in most records, active means well fitted curve in the direction sought with a large enough effect in the repeat runs; inconclusive means weak or mixed curves; inactive means no such curve, though single readings can be large; an effect the other way counts as inactive or inconclusive.
Key:
[1] = qHTS assay to identify aromatase inhibitors - cell viability counter screen (AID 743084);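 further: cells stimulated with testosterone during compound exposure; nearly all actives have a fitted effect of over 55% in size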; further: potency means the concentration at half of the fitted maximal effect
[2] = qHTS assay to identify small molecule that activate the aryl hydrocarbon receptor (AhR) signaling pathway - cell viability counter screen (AID 743086);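 further: HepG2 liver cells carrying the AhR DRE luciferase reporter; series mostly up to about 70 µM; nearly all actives have a fitted effect of over 45% in size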
Method in brief: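 Cytotoxicity counter screen: CellTiter-Fluor signal (30 min, 37 C) in 4000 HepG2 cells/well carrying the DRE-luciferase reporter, following 24 h compound exposure at 37 C.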

[3] = target: Peroxisome proliferator-activated receptor gamma (Homo sapiens) (UniProt P37231); test: qHTS assay to identify small molecule agonists of the peroxisome proliferator-activated receptor gamma (PPARg) signaling pathway (AID 743094; active means well fitted activation curve with a large enough effect in the signal ratio in the repeat runs, not every such curve was filed as active; the % refers to the signal ratio)
Method in brief: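 Cells from the PPARg UAS-bla HEK293H line are plated and incubated 5 h at 37C. Compounds in DMSO are pinned in and left 17 h at 37C. LiveBLAzer B/G substrate is then added for 1 h at room temperature before fluorescence is measured.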

[4] = target: Peroxisome proliferator-activated receptor gamma (Homo sapiens) (UniProt P37231); test: qHTS assay to identify small molecule antagonists of the peroxisome proliferator-activated receptor gamma (PPARg) signaling pathway (AID 743191; calls by dose curve; further: series mostly up to about 63 µM; nearly all actives have a fitted effect of over 30% in size)
Method in brief: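 Beta-lactamase reporter under UAS control in HEK293H PPARg-bla cells; compound treatment 17 h at 37C. Read-out: fluorescence intensity after 1 h room-temperature incubation with LiveBLAzer B/G FRET substrate.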

[5] = qHTS assay to identify small molecule antagonists of the peroxisome proliferator-activated receptor gamma (PPARg) signaling pathway - cell viability counter screen (AID 743194); further: nearly all actives have a fitted effect of over 55% in size; further: potency means the concentration at half of the fitted maximal effect
Method in brief: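 Viability was measured as CellTiter-Glo luminescence in GeneBLAzer PPARg UAS-bla HEK293H cells. These cells had been exposed 17 h at 37 C to compounds together with rosiglitazone at 50 nM final, with the beta-lactamase readout taken in the same wells.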

[6] = qHTS assay for small molecule agonists of the antioxidant response element (ARE) signaling pathway (AID 743202; active means well fitted activation curve with a large enough effect in the signal ratio in the repeat runs, not every such curve was filed as active; the % refers to the signal ratio)
Method in brief: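 After 16 hours of compound treatment at 37 C, HepG2 cells with a stably integrated ARE-driven beta-lactamase reporter were loaded 2 hours at room temperature with LiveBLAzer B/G FRET substrate and fluorescence intensity measured.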

[7] = qHTS assay for small molecule agonists of the antioxidant response element (ARE) signaling pathway - cell viability counter screen (AID 743203; calls by dose curve; further: nearly all actives have a fitted effect of over 55% in size; further: potency means the concentration at half of the fitted maximal effect)
Method in brief: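 Cytotoxicity was tested in parallel with the ARE reporter screen. ARE-bla HepG2 cells were exposed to compounds for 16 hrs, and viability was taken from CellTiter-Glo luminescence.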

[8] = qHTS assay for small molecule activators of the heat shock response signaling pathway - cell viability counter screen (AID 743209); further: nearly all actives have a fitted effect of over 50% in size
Method in brief: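 Cytotoxicity counter screen run in parallel with the HSE beta-lactamase reporter, using the same wells. HeLa HSE-bla cells received compound for 5 h at 37 C; ATP-based CellTiter-Glo luminescence was measured after 30 min at room temperature.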

[9] = qHTS assay for small molecule activators of the heat shock response signaling pathway (AID 743210; active means well fitted activation curve with a large enough effect in the signal ratio in the repeat runs, with a control signal flat, not every such curve was filed as active; the % refers to the signal ratio; further: series mostly up to about 63 µM)
Method in brief: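 Compound exposure lasted 5 h at 37 C in HeLa cells carrying a heat-shock-element-driven beta-lactamase reporter. Read-out: fluorescence intensity after 2.5 h room-temperature loading with LiveBLAzer B/G FRET substrate.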

[10] = qHTS assay to identify small molecule agonists of the peroxisome proliferator-activated receptor delta (PPARd) signaling pathway - cell viability counter screen (AID 743211); further: nearly all actives have a fitted effect of over 55% in size
Method in brief: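 Multiplexed format: after the 2 h room-temperature LiveBLAzer B/G FRET step, CellTiter-Glo was added to the same wells. Luminescence after 30 min gave cell viability; compound exposure was 17 h at 37C.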

[11] = target: Peroxisome proliferator-activated receptor delta (Homo sapiens) (UniProt Q03181); test: qHTS assay to identify small molecule agonists of the peroxisome proliferator-activated receptor delta (PPARd) signaling pathway (AID 743212; calls by dose curve)
Method in brief: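 Beta-lactamase reporter readout: a ratiometric FRET signal from the LiveBLAzer substrate after 2 h at room temperature. Compound exposure at 37 °C in PPARδ-bla HEK293H cells driven by an upstream activator sequence.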

[12] = qHTS assay to identify small molecule antagonists of the peroxisome proliferator-activated receptor delta (PPARd) signaling pathway - cell viability counter screen (AID 743213); further: nearly all actives have a fitted effect of over 50% in size
Method in brief: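 PPARd-bla HEK293H cells were treated with compounds plus agonist L165041 (300 nM final) for 17 h at 37 C. Viability was then read in the same wells by CellTiter-Glo luminescence after 30 min at room temperature.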

[13] = target: Peroxisome proliferator-activated receptor delta (Homo sapiens) (UniProt Q03181); test: qHTS assay to identify small molecule antagonists of the peroxisome proliferator-activated receptor delta (PPARd) signaling pathway (AID 743215; active means well fitted inhibition curve with a large enough effect in the signal ratio in the repeat runs, not every such curve was filed as active; the % refers to the signal ratio;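 further: cells stimulated with agonist L165041 at 300 nM final during compound exposure; series mostly up to about 62 µM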)
Method in brief: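 Cells: HEK293H with a UAS-driven beta-lactamase reporter responsive to PPARd. Compounds were co-added with L165041 (300 nM, final) and incubated 17 h at 37 C before a 2 h room-temperature FRET substrate step and fluorescence reading.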

[14] = target: Bile acid receptor (Homo sapiens) (UniProt Q96RI1); test: qHTS assay to identify small molecule antagonists of the farnesoid-X-receptor (FXR) signaling pathway (AID 743217; active means well fitted inhibition curve with a large enough effect in the signal ratio in the repeat runs, not every such curve was filed as active; the % refers to the signal ratio)
Method in brief: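 Cells carrying a UAS-driven beta-lactamase reporter (GeneBLAzer FXR-UAS-bla HEK 293T) were plated and rested 5 h at 37 °C. Compounds in DMSO were added alongside chenodeoxycholic acid agonist at 50 uM final and left 16 h at 37 °C before FRET substrate readout.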

[15] = qHTS assay to identify small molecule agonists of the farnesoid-X-receptor (FXR) signaling pathway - cell viability counter screen (AID 743218); further: nearly all actives have a fitted effect of over 45% in size
Method in brief: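 Cells were seeded, left 5 h at 37 C and 5% CO2, then dosed with compound in DMSO for 16 h. After the beta-lactamase FRET read, CellTiter-Glo was added and luminescence measured 30 min later.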

[16] = target: Bile acid receptor (Homo sapiens) (UniProt Q96RI1); test: qHTS assay to identify small molecule agonists of the farnesoid-X-receptor (FXR) signaling pathway (AID 743220; active means well fitted activation curve with a large enough effect in the signal ratio in the repeat runs, not every such curve was filed as active; the % refers to the signal ratio)
Method in brief: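 FXR-UAS-bla HEK 293T cells carrying a UAS-driven beta-lactamase reporter were plated for 5 h at 37C/5% CO2, then exposed to DMSO-dissolved Tox21 10K compounds for 16 h at 37C. A LiveBLAzer B/G FRET substrate was loaded for 2 h at room temperature before fluorescence reading.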

[17] = qHTS assay to identify small molecule antagonists of the farnesoid-X-receptor (FXR) signaling pathway - cell viability counter screen (AID 743221; active means well fitted cell-killing curve with a large enough effect in the repeat runs, not every such curve was filed as active; further: nearly all actives have a fitted effect of over 50% in size)
Method in brief: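 CellTiter-Glo, 30 min RT, luminescence; same wells as the LiveBLAzer FRET read. Cells: FXR-UAS-bla HEK 293T. Treatment: compound with chenodeoxycholic acid 50 uM final, 16 h at 37 C.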

[18] = target: Vitamin D3 receptor (Homo sapiens) (UniProt P11473); test: qHTS assay to identify small molecule agonists of the vitamin D receptor (VDR) signaling pathway (AID 743222; calls by dose curve)
Method in brief: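 Cells carrying a VDR-driven beta-lactamase reporter are seeded at 2,000 per well and rested 4 h. Compounds in DMSO are added for 16 h at 37C, and FRET substrate fluorescence is measured after 2 h at room temperature.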

[19] = target: Vitamin D3 receptor (Homo sapiens) (UniProt P11473); test: qHTS assay to identify small molecule antagonists of the vitamin D receptor (VDR) signaling pathway (AID 743223; active means well fitted inhibition curve with a large enough effect in the signal ratio in the repeat runs, not every such curve was filed as active; the % refers to the signal ratio)
Method in brief: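 After VDR-bla cells are plated and left 4 h at 37C, DMSO-dissolved compounds and 3 nM (final) calcitriol agonist are added. Incubation continues 16 h at 37C; FRET beta-lactamase substrate then develops 2 h at room temperature.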

[20] = target: Aryl hydrocarbon receptor (Homo sapiens) (UniProt P35869); test: qHTS assay to identify small molecule that activate the aryl hydrocarbon receptor (AhR) signaling pathway (AID 743085);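 further: HG2L7.5c1 human HepG2 liver cells with stably integrated DRE-driven firefly reporter; series mostly up to about 70 µM; nearly all actives have a fitted effect of over 15% in size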
Method in brief: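 Reporter assay in engineered HepG2 line HG2L7.5c1, whose plasmid carries twenty dioxin responsive elements upstream of firefly luciferase. Treatment lasted 24 h at 37C; ONE-Glo luminescence gauged induction.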

Sequence of Vitamin D3 receptor (Homo sapiens) (P11473 whole entry, looked up): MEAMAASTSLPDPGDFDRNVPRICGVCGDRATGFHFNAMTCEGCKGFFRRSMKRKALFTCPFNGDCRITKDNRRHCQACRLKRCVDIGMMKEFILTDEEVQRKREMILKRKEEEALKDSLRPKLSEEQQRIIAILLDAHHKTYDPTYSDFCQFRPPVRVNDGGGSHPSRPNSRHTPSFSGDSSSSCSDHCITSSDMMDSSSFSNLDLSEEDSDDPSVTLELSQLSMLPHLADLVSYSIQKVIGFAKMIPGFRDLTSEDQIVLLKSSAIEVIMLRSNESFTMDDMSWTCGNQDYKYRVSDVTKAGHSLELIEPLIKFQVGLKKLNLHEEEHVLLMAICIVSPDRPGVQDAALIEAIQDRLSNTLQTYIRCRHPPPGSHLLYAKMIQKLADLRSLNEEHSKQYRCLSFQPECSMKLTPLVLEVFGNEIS
Sequence of Aryl hydrocarbon receptor (Homo sapiens) (P35869 whole entry, looked up): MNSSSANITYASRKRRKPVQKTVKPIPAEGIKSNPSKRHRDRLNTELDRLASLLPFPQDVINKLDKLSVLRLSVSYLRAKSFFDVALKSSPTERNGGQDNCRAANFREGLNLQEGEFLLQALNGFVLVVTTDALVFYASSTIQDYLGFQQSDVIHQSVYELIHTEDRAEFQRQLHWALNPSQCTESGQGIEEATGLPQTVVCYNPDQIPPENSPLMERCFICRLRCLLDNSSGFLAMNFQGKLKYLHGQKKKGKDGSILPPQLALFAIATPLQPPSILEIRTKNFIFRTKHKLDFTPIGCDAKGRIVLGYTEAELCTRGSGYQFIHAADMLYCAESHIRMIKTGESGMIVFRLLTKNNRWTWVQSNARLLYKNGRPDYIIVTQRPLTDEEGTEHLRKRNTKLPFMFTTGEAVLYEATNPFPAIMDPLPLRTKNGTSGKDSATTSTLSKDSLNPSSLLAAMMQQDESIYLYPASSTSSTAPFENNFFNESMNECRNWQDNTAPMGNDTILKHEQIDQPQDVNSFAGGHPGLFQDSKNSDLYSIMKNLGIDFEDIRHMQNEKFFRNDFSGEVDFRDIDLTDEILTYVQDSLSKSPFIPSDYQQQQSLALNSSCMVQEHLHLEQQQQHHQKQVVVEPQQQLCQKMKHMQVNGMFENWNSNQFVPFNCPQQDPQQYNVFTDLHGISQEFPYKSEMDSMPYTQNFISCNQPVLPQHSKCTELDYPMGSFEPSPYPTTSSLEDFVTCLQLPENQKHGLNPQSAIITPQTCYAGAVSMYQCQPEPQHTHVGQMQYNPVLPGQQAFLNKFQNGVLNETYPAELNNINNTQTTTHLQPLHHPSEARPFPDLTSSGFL
Sequence of Bile acid receptor (Homo sapiens) (Q96RI1 whole entry, looked up): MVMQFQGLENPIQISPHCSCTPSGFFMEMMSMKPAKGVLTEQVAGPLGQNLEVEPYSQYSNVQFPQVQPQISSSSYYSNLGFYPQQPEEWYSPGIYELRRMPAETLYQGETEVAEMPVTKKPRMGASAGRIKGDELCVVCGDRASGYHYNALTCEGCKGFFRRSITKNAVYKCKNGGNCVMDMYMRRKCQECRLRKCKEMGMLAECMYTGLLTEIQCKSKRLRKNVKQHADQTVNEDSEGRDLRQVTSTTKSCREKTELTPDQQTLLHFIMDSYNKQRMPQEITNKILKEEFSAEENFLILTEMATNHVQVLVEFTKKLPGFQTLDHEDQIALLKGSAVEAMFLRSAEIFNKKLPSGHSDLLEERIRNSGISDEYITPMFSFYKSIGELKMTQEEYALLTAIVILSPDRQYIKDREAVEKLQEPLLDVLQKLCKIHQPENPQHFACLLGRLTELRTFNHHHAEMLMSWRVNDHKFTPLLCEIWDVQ
Sequence of Peroxisome proliferator-activated receptor delta (Homo sapiens) (Q03181 whole entry, looked up): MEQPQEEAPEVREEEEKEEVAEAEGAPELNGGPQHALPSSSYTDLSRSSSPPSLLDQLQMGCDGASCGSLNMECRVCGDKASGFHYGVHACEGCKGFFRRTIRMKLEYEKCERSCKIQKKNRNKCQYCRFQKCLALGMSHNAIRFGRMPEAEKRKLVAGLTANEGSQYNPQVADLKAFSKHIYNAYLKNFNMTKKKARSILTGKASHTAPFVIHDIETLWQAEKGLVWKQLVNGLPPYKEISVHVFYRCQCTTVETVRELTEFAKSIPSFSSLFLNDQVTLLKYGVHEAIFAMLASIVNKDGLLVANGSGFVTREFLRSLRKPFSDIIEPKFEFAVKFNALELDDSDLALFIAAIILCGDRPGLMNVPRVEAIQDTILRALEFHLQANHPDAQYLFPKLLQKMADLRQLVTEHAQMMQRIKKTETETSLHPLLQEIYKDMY
Sequence of Peroxisome proliferator-activated receptor gamma (Homo sapiens) (P37231 whole entry, looked up): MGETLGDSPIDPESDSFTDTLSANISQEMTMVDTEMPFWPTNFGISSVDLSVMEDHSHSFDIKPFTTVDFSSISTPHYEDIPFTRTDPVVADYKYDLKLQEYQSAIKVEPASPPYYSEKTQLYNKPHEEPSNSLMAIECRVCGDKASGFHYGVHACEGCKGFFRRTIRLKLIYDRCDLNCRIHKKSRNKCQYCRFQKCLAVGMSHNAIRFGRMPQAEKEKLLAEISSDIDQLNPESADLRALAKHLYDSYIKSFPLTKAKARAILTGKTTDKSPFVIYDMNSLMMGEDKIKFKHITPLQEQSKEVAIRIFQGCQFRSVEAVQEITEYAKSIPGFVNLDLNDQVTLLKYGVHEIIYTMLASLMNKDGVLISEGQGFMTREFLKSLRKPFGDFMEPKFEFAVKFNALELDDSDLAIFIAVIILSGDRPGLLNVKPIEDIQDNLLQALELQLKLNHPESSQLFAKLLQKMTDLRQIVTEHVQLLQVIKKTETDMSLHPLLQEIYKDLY

Structure (SMILES) | Potency [1] | outcome [2] | Potency [3] | Potency [4] | Potency [5] | Potency [6] | Potency [7] | outcome [8] | Potency [9] | Potency [10] | outcome [11] | Potency [12] | outcome [13] | outcome [14] | Potency [15] | outcome [16] | outcome [17] | outcome [18] | outcome [19] | Potency [20]
NNS(=O)(=O)c1ccc(Oc2ccc(S(=O)(=O)NN)cc2)cc1 | inactive | inactive | inactive | inactive | inactive | inactive | inactive | inactive | inactive | inactive | inactive | inactive | inactive | inactive | inactive | inactive | inactive | inactive | inactive | 
CC/C=C\CCOC(=O)C(C)C | inactive | inactive | inactive |  |  |  | inactive | inactive | inactive | inactive | inactive | inactive |  |  | inactive |  | inactive |  | inactive | 
O=C(Cl)c1cccc([N+](=O)[O-])c1 | inactive | inactive | inactive | inactive | inactive | inactive | inactive | inactive | inactive |  | inactive | inactive | inactive | inactive |  | inactive | inactive | inactive | inactive | 
CC(C)=CCCC(C)CCOC=O (stereo not given) | inactive | inactive |  |  | 43.6 µM (active) |  | 54.5 µM (active) |  |  | inactive | inactive |  | inactive | inactive |  | inactive | inactive | inactive |  | inactive
CCN(CCCc1ccccc1)CCCc1ccccc1 | inactive | inactive | inactive |  |  |  |  | inactive | inactive | inactive | inactive |  | inactive | inactive | inactive | inactive | inactive | inactive | inactive | 
NC1=NCC2c3ccccc3Cc3ccccc3N12 (stereo not given) | inactive | inactive |  |  |  |  |  | inactive | inactive |  |  | inactive |  |  | inactive |  | inactive |  | inactive | inactive
CCOC(=O)COc1ccc2c(c1)CC(NCC(O)c1cccc(Cl)c1)CC2 (stereo not given) | 21.9 µM (active) |  | inactive | inactive |  |  |  | inactive |  |  | inactive | inactive | inactive |  | inactive |  | inactive | inactive | inactive | inactive
CC(C)C[C@H](NC(=O)OCC1c2ccccc2-c2ccccc21)C(=O)O | inactive | inactive |  |  | inactive | inactive | inactive | inactive | inactive | inactive | inactive | inactive |  | inactive | inactive | inactive | inactive |  |  | 
CCOc1ccccc1N | inactive | inactive | inactive | inactive | inactive | inactive | inactive | inactive | inactive | inactive |  | inactive |  |  |  |  | inactive | inactive | inactive | 
OCC(CBr)(CBr)CBr | inactive | inactive | inactive | inactive |  |  |  | inactive | inactive | inactive | inactive |  | inactive |  | inactive |  | inactive | inactive |  | 
